Results from PubChem BioAssay (Tox21).
Activity calls are given as the source filed them. Unless noted, calls come from the whole dose curve; as a rule, active = well fitted curve in the direction sought with a large enough effect in the repeat runs; inconclusive = weak or mixed curves; inactive = no such curve, though single readings can be large; an effect the other way counts as inactive or inconclusive.

What was measured:
[1] = qHTS assay for small molecules that induce genotoxicity in human embryonic kidney cells expressing luciferase-tagged ATAD5 (AID 651632); note: nearly all actives have a fitted effect of over 15% in size; note: potency is the fitted concentration of half-maximal effect
Procedure, shortened: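 Concentration-response screen for ATAD5 upregulation in HEK293T luciferase reporter cells; 16 hr treatment at 37C, then luminescence after 30 min with Amplite at room temperature.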

[2] = qHTS assay for small molecule agonists of the p53 signaling pathway - cell viability (AID 651633; calls by dose curve;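 note: p53RE-bla HCT reporter cells with a stable beta-lactamase p53 reporter; series mostly up to about 83 µM; nearly all actives have a fitted effect of over 30% in size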)
Procedure, shortened: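 Viability counter-read: CellTiter-Glo luminescence (30 min, room temperature) in the same p53RE-bla plates. These plates had been exposed to compounds for 16 h at 37 C.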

[3] = qHTS assay for small molecules that induce genotoxicity in human embryonic kidney cells expressing luciferase-tagged ATAD5 - cell viability (AID 651634; calls by dose curve; note: nearly all actives have a fitted effect of over 25% in size; note: potency is the fitted concentration of half-maximal effect)
Procedure, shortened: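 15.5 hr compound or vehicle exposure of HEK293T cells expressing luciferase-tagged ATAD5 at 37C; live-cell protease activity is read by fluorescence after 30 min of CellTiter-Fluor.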

[4] = qHTS assay for small molecule disruptors of the mitochondrial membrane potential - cell viability (AID 720634; calls by dose curve; note: nearly all actives have a fitted effect of over 20% in size; note: potency is the fitted concentration of half-maximal effect)
Procedure, shortened: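 In this qHTS format, HepG2 cells plated overnight were pinned with compound, incubated 1 hr, and assayed for ATP luminescence with CellTiter-Glo after m-MPI dye addition.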

[5] = qHTS assay for small molecule disruptors of the mitochondrial membrane potential (AID 720635); note: potency is the fitted concentration of half-maximal effect
Procedure, shortened: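 Mitochondrial membrane potential tracked with Mito-MPS dye, red aggregates (ex 540/em 590 nm) against green monomers (ex 490/em 535 nm). Compound treatment 1 hr at 37C, dye 30 min in HepG2.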

[6] = qHTS assay to test for compound auto fluorescence at 590 nm (red) in HepG2 cells (AID 720674)
Procedure, shortened: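 1 hr compound incubation on HepG2 cells, 37 C, 5% CO2; plate read ex 540 nm / em 590 nm; intensities reported as Rose Bengal sodium equivalents.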

[7] = qHTS assay to test for compound auto fluorescence at 535 nm (green) in HepG2 cells (AID 720675)
[8] = qHTS assay to test for compound auto fluorescence at 590 nm (red) in HEK293 cells (AID 720679)
Procedure, shortened: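 HEK293 cells (2,000/well, medium with 10% dialyzed FBS) attached for 4-5 hr at 37C, received 23 nL compound and were incubated overnight at 37C, 5% CO2. Red fluorescence was then read at 540/590nm Ex/Em, referenced to Rose Bengal sodium.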

[9] = qHTS assay to test for compound auto fluorescence at 535 nm (green) in HEK293 cells (AID 720680)
[10] = qHTS assay to test for compound auto fluorescence at 535 nm (green) in HEK293 cell free culture (AID 720682)
Procedure, shortened: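 No cells present: wells hold DMEM supplemented with 10% FBS, into which compound or vehicle is pinned. Green emission is then recorded (485 nm excitation, 535 nm emission) and scaled to fluorescein.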

[11] = qHTS assay to test for compound auto fluorescence at 590 nm (red) in HEK293 cell free culture (AID 720683)
Procedure, shortened: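 Red-channel autofluorescence of compounds in culture medium (DMEM, 10% FBS), no cells, measured at 540/590 nm. Rose Bengal sodium is the reference fluorophore for equivalence.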

[12] = qHTS assay to test for compound auto fluorescence at 590 nm (red) in HepG2 cell free culture (AID 720684)
Procedure, shortened: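 No cells present: MEM + 10% FBS only. Compound pinned in, red label read (540/590 nm). Activity = fluorescence equivalent to Rose Bengal sodium.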

[13] = qHTS assay to test for compound auto fluorescence at 460 nm (blue) in HepG2 cell free culture (AID 720685)
Procedure, shortened: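 Cell-free plates of MEM plus 10% FBS received 23 nL compound or DMSO vehicle; blue-channel (405/460 nm) intensity scored against triamterene as reference fluorophore.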

[14] = qHTS assay to test for compound auto fluorescence at 535 nm (green) in HepG2 cell free culture (AID 720686)
[15] = qHTS assay to test for compound auto fluorescence at 460 nm (blue) in HepG2 cells (AID 720687)
Procedure, shortened: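 Blue-channel autofluorescence (Ex/Em 405/460 nm, triamterene-equivalent) was measured after 1 hr compound exposure at 37 C, 5% CO2. Cells were HepG2, plated overnight at 37 C in MEM plus 10% FBS.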

[16] = qHTS assay to test for compound auto fluorescence at 460 nm (blue) in HEK293 cell free culture (AID 720681)
Procedure, shortened: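 Blue fluorescence (Ex 405/Em 460 nm, triamterene-equivalent) was read immediately after pin transfer of compound or DMSO into medium (DMEM, 10% FBS) without cells.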

[17] = qHTS assay to test for compound auto fluorescence at 460 nm (blue) in HEK293 cells (AID 720678)
Procedure, shortened: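 HEK293 cells (2,000 per well, medium with 10% dialyzed FBS) attached for 4-5 hr at 37C, then received compound and stood overnight at 37C, 5% CO2. Blue fluorescence was read at Ex/Em 405/460 nm and expressed relative to triamterene.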

[18] = target: Glucocorticoid receptor (Homo sapiens) (UniProt P04150); test: qHTS assay to identify small molecule agonists of the glucocorticoid receptor (GR) signaling pathway (AID 720691; active = well fitted activation curve with a large enough effect in the signal ratio in the repeat runs, not every such curve was filed as active; inconclusive = weak or mixed curves, or effect the other way; inactive = no such curve, though single readings can be large or run the other way; the % refers to the signal ratio; note: potency is the fitted concentration of half-maximal effect)
Glucocorticoid receptor (Homo sapiens), sequence (P04150 whole entry, looked up): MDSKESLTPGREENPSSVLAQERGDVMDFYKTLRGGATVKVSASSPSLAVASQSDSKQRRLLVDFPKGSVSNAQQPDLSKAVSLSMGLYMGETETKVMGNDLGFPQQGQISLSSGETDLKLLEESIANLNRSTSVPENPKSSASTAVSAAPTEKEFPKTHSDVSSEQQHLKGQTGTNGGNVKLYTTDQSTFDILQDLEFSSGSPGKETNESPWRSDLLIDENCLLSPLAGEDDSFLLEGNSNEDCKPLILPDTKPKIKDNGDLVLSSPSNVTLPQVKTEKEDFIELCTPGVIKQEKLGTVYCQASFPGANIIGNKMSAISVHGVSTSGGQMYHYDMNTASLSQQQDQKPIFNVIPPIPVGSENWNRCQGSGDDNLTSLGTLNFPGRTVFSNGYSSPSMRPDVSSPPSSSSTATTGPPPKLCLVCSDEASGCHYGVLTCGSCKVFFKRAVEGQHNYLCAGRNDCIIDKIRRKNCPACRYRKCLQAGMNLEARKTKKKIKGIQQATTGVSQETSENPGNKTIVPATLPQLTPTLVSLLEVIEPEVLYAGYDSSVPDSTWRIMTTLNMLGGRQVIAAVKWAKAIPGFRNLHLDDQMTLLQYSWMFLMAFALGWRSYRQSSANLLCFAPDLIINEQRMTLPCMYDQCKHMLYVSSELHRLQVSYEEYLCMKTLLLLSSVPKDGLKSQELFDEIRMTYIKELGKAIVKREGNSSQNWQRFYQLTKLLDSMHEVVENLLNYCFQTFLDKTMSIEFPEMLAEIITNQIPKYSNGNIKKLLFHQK
Procedure, shortened: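 Measures GR pathway activation through a GRE-beta-lactamase reporter stably integrated in HeLa cells, with 18 h compound treatment at 37 C and fluorescence detection using a FRET substrate.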

[19] = target: Glucocorticoid receptor (Homo sapiens) (UniProt P04150); test: qHTS assay to identify small molecule antagonists of the glucocorticoid receptor (GR) signaling pathway (AID 720692; active = well fitted inhibition curve with a large enough effect in the signal ratio in the repeat runs, not every such curve was filed as active; inconclusive = weak or mixed curves, or effect the other way; inactive = no such curve, though single readings can be large or run the other way; the % refers to the signal ratio; note: potency is the fitted concentration of half-maximal effect)
Procedure, shortened: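 Tox21 10K library screened in concentration-response for blockade of dexamethasone (5 nM final)-induced GRE-bla reporter activity in HeLa cells; 18 h treatment, fluorescence read.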
% is set by controls: 0 for no effect and ±100 for the full control effect.

CCC(=O)C1CC(C(C)C)CC=C1C (centres undefined)
inactive: Potency [1] | Potency [2] | Potency [3] | Potency [4] | Potency [5] | outcome [6] | outcome [7] | outcome [8] | outcome [9] | outcome [10] | outcome [11] | outcome [12] | Potency [13] | outcome [14] | Potency [15]

CC(=O)OCC(=O)NCCCOc1cccc(CN2CCCCC2)c1
inactive: Potency [1] | Potency [2] | Potency [3] | Potency [4] | Potency [5] | outcome [6] | outcome [7] | outcome [8] | Potency [16] | outcome [10] | outcome [11] | Potency [13] | outcome [14] | Potency [15]

CC1(C)O[C@@H]2C[C@H]3[C@@H]4C[C@H](F)C5=CC(=O)C=C[C@]5(C)[C@H]4[C@@H](O)C[C@]3(C)[C@]2(C(=O)CO)O1
active: Potency [18] 1.29 µM [inconclusive]
inactive: Potency [2] | Potency [3] | Potency [4] | fluorescence, relative to Rose Bengal [6] 0.174% [at 18.6 µM] | fluorescence, % of fluorescein control [7] -0.107% [at 18.6 µM] | fluorescence, % of triamterene [17] -0.229% [at 18.6 µM] | fluorescence, % of fluorescein [9] -0.126% [at 18.6 µM] | fluorescence, % of fluorescent control [16] -0.131% [at 18.6 µM] | activity change [10] -0.178% [at 18.6 µM] | fluorescence, % of fluorescent control [11] -0.673% [at 18.6 µM] | fluorescence, % of fluorescent control [13] -0.0967% [at 18.6 µM] | fluorescence, % of fluorescent control [15] -0.0461% [at 18.6 µM]

O=[N+]([O-])c1ccc(O/N=C/c2cc(Br)c(O)c(Br)c2)c([N+](=O)[O-])c1
active: Potency [3] 24.2 µM | Potency [4] 12.1 µM | Potency [5] 0.859 µM
inactive: Potency [1] | outcome [6] | outcome [7] | Potency [17] | outcome [8] | outcome [9] | Potency [16] | outcome [10] | outcome [11] | outcome [12] | Potency [13] | Potency [15]

CC1(C)[C@H](C(=O)O)N2C(=O)C[C@H]2S1(=O)=O
inactive: Potency [4] | Potency [5] | outcome [6] | outcome [7] | Potency [17] | outcome [8] | outcome [9] | Potency [16] | outcome [10] | outcome [11] | outcome [12] | Potency [13] | outcome [14] | Potency [15]

Cc1ccc2c(Br)cc(Br)c(O)c2n1
active: Potency [1] 23.7 µM | Potency [5] 23.7 µM | Potency [19] 23.9 µM
inactive: Potency [3] | Potency [4] | outcome [6] | outcome [7] | outcome [8] | outcome [9] | Potency [16] | outcome [10] | outcome [11] | outcome [12] | Potency [13] | outcome [14] | Potency [15]

c1ccc2sc(SN(C3CCCCC3)C3CCCCC3)nc2c1
inactive: Potency [1] | Potency [3] | outcome [6] | outcome [7] | Potency [17] | outcome [8] | outcome [9] | Potency [16] | outcome [10] | outcome [11] | outcome [12] | Potency [13] | outcome [14] | Potency [15]

CCCC(C(=O)OCCN(CC)CC)(c1ccccc1)c1ccccc1
inactive: Potency [1] | Potency [2] | Potency [4] | outcome [6] | outcome [7] | Potency [17] | outcome [8] | outcome [9] | Potency [16] | outcome [10] | outcome [11] | outcome [12] | Potency [13] | outcome [14] | Potency [15]

OC[C@H]1O[C@@H](n2cnc3c(=S)nc[nH]c32)[C@H](O)[C@@H]1O
inactive: Potency [1] | Potency [3] | Potency [4] | outcome [6] | outcome [7] | Potency [17] | outcome [9] | Potency [16] | outcome [10] | outcome [11] | outcome [12] | Potency [13] | outcome [14] | Potency [15] | Potency [18]
active: Potency [5] 0.211 µM

CC(=O)NC1(c2cccc(F)c2)CCN(CC[C@@]2(c3ccc(Cl)c(Cl)c3)CN(c3ccccc3)C(=O)CO2)CC1
inactive: Potency [1] | Potency [4] | outcome [6] | outcome [7] | outcome [8] | outcome [9] | outcome [10] | outcome [11] | outcome [12] | Potency [13] | outcome [14] | Potency [15]

CCOc1ccc(Cc2nccc3cc(OCC)c(OCC)cc23)cc1OCC
inactive: Potency [1] | Potency [2] | Potency [4] | fluorescence, relative to Rose Bengal [6] 0.4% [at 18.6 µM] | fluorescence, % of fluorescein control [7] 0.127% [at 18.6 µM] | fluorescence, % of triamterene [17] -0.0249% [at 18.6 µM] | fluorescence, % of fluorescent control [8] 0.0124% [at 18.6 µM] | fluorescence, % of fluorescent control [16] 0.019% [at 18.6 µM] | activity change [10] 0.0026% [at 18.6 µM] | fluorescence, % of fluorescent control [11] 0.116% [at 18.6 µM] | fluorescence, % of Rose Bengal [12] 0.0721% [at 18.6 µM] | fluorescence, % of fluorescent control [13] -0.0254% [at 18.6 µM] | fluorescence, % of fluorescent control [15] -0.0004% [at 18.6 µM] | Potency [18]

O=C(O)CCc1nc(-c2ccccc2)c(-c2ccccc2)o1
inactive: Potency [1] | Potency [2] | Potency [4] | Potency [5] | outcome [7] | Potency [17] | outcome [8] | outcome [9] | Potency [16] | outcome [10] | outcome [11] | outcome [12] | Potency [13] | outcome [14] | Potency [15] | Potency [18] | Potency [19]

CCCCCCCCC(CCCCCC)C(=O)O (centres undefined)
inactive: Potency [1] | Potency [3] | Potency [4] | outcome [6] | outcome [7] | Potency [17] | outcome [9] | Potency [16] | outcome [10] | outcome [11] | outcome [12] | Potency [13] | outcome [14] | Potency [15]
active: Potency [19] 38.9 µM

CN1C[C@H](C(=O)N[C@]2(C)O[C@@]3(O)[C@@H]4CCCN4C(=O)[C@H](Cc4ccccc4)N3C2=O)C[C@@H]2c3cccc4[nH]cc(c34)C[C@H]21
inactive: Potency [1] | Potency [2] | Potency [4] | outcome [7] | outcome [8] | outcome [9] | Potency [16] | outcome [10] | outcome [11] | Potency [13] | outcome [14] | Potency [15] | Potency [18] | Potency [19]

Cc1cccc(O)c1N
inactive: Potency [1] | Potency [2] | Potency [4] | outcome [6] | outcome [7] | outcome [8] | outcome [9] | outcome [10] | outcome [11] | outcome [12] | Potency [13] | outcome [14] | Potency [15] | Potency [18] | Potency [19]
